High-throughput results: PubChem, Broad Institute
Not all results are given here.
aSyn 5UTR act: Activators via SNCA 5'UTR binding, MLPCN | alpha-synuclein 5'UTR reporter, activators screen | activity score, % (tested at 7.5 µM), hits read low | 300,000 compounds, 7.1% hits; in the data active = activity score below about -60%
Numbers stand for hits; - = inactive.

SMILES	aSyn 5UTR act
COc1ccc(/C=N/Nc2cc(N(C)C)nc(N(C)C)n2)cc1	-65
CC(C)C(=O)OCC(=O)Nc1ccc(N=Nc2ccccc2)cc1	-186
Cc1cc(N2CCCCC2)n2ncc(-c3ccc(Cl)cc3)c2n1	-181.3
CCOc1ccc(-c2nc(-c3ccccc3)no2)cc1OCC	-137
O=C(CSC1=NCCS1)Nc1nc2c(s1)CCCC2	-104.0
Cc1ccc(NC(=S)C2=C(O)c3ccccc3N(C)S2(=O)=O)cc1	-100.4
Cc1cccc(NC(=O)c2cc(-c3ccc(C)s3)nc3ccccc23)n1	-93
COc1ccc(S(=O)(=O)Oc2ccc3ccccc3c2)cc1	-93
CCN(CC)CCN1C(=O)C(=O)/C(=C(/O)c2cnn(-c3ccccc3)c2C)C1c1ccc(C)o1 (configuration not stated)	-77
COc1cc2c(c(OC)c1OC)-c1ccc(N(C)CC(OC)OC)c(=O)cc1[C@@H](NC(C)=O)CC2	-
COc1ccc(/C(C)=N/NC(=O)c2ccccc2OCc2ccccc2)c(OC)c1	-117.5
O=C(/C=C/c1ccc2c(c1)OCO2)N1CCCCC1	-132
CC(C)Cc1cc(C(=O)Nc2ccc(F)cc2F)no1	-138.6
O=C(COC(=O)c1ccccc1NC(=O)c1ccco1)NCCC1=CCCCC1	-91.9
Cc1cccc(COc2ccc(/C=N/NC(=O)c3nnn(-c4nonc4N)c3COc3ccc(F)cc3)cc2)c1	-159
CCOC(=O)c1[nH]c2c(c1C)C(=O)CC(c1ccco1)C2 (configuration not stated)	-
O=C(Nc1cccc(F)c1)Nc1ccc2c(c1)CCC2	-160
CN1CCN(/N=C/c2ccc(Cl)c(Cl)c2)CC1	-145
O=C(c1cc2ccccc2oc1=O)N(Cc1cccs1)C1CCS(=O)(=O)C1 (configuration not stated)	-104.1
CCOC(=O)Cn1cnc2c(cnn2-c2ccc(Cl)cc2)c1=O	-65
CC(=O)c1cccc2c(O)c(C3=Nc4ccccc4C3=O)[nH]c12	-122.2
CC(=O)Nc1ccc(S(=O)(=O)N2c3ccccc3C(C)=CC2(C)C)cc1	-
O=[N+]([O-])c1ccc(CSc2nc3ccccc3o2)cc1	-133
CC1CCN(c2ccc(-c3cccc(NC(=O)C(F)(F)F)c3)nn2)CC1	-
CC/C(=N\NC(=O)c1ccc(N(C)C)cc1)c1ccccc1	-72
SMILES	aSyn 5UTR act
COc1ccc(N=Cc2cccc(C)c2O)cc1Cl	-138.0
Cc1ccccc1OCc1nnc2c3cnn(C)c3ncn12	-187
CC(C)/C=N/Nc1nc(-c2ccc(Br)cc2)cs1	-141
CC(C)(C)C(=O)Nc1ccc2oc(-c3cc(F)c(F)cc3Cl)nc2c1	-252
CC(/C=N/NC(=O)c1ccccn1)=C\c1ccco1	-74.7
Cc1ccccc1NC(=O)n1ncc2cc(Cl)ccc21	-98
O=C(Cc1ccc(-c2ccccc2)cc1)NCc1ccccc1	-
Cc1cccc(C(=O)NCCc2ccccc2)c1	-111.6
COc1ccc(C(=O)Nc2ccc3cn[nH]c3c2)c(OC)c1	-99
COc1ccc(/C=C/C(=O)O/N=C(\N)c2ccccc2)cc1OC	-138
COc1ccc(Cn2c(C3CC3)nc3ccc(NC(=O)c4ccco4)cc3c2=O)cc1	-151.5
O=C(Nc1cccc(-c2cn3ccccc3n2)c1)c1ccccc1	-64
CCCCCCCCCn1c2c(c(=N)c3c1CCC3)CCC2	-
COc1cc(OC)cc(C(=O)Nc2ccc(C(=O)c3ccncc3)cc2)c1	-72
COc1ccc(OCCSc2nnc3sc4ccccc4n23)cc1	-131
O=C(/C=C/c1ccccc1)NCCc1ccccc1	-154
O=C(Nc1nc(-c2cccs2)cs1)c1ccc(S(=O)(=O)N2CCCC2)cc1	-95.7
O=c1[nH]c(SCc2ccc(Cl)cc2)nc2[nH]ncc12	-70
CCOC(=O)Cc1csc(NC(=O)/C=C/c2ccc(Cl)cc2)n1	-64.3
Cc1cccc(C(=O)Nc2cccc(OC(=O)c3cccc(C)c3)c2)c1	-115
CSC1=NC(=O)/C(=C/c2ccc(SC)cc2)S1	-81
CCc1c(C(=O)NC2CCCc3ccccc32)[nH]c(C)c1C(C)=O (configuration not stated)	-
Fc1cccc(NC(=S)NCc2ccccn2)c1	-94
COc1ccc(-n2nc(N)c(C(N)=O)n2)cc1	-68
CSc1ccc(CNc2ccc(C)cc2)cc1	-149.4
SMILES	aSyn 5UTR act
O=C(Nc1nccs1)c1cc2c(s1)-c1ccccc1OC2	-218.1
COc1ccc(-c2coc3cc(OC4OC(CO)C(O)C(O)C4O)ccc3c2=O)cc1 (configuration not stated)	-123.9
COc1cc2c(cc1NC(=O)COC(=O)[C@@H](NS(=O)(=O)c1cccc(Cl)c1)C(C)C)oc1ccccc12	-103
Cc1ccccc1Nc1nn2c(=O)c3ccccc3nc2s1	-155
CC(C)Sc1ccc(C(=O)Nc2ccc(F)cc2F)cn1	-140
C/C(=N/NC(=O)c1ccccc1)C1=C(O)CC(C)(C)CC1=O	-94.9
CCOC(=O)N1CCC(Nc2ncnc3c2cnn3-c2ccc(Cl)cc2)CC1	-133
Cc1cccc(C(=O)CC(=O)c2cc(Cl)ccc2O)c1	-
COc1cc(/C=N/O)ccc1OCc1ccc(Cl)cc1	-97.3
COc1ccc(-c2csc(NC(=S)NC(=O)/C=C/c3ccco3)n2)cc1OC	-
COc1ccc2c(c1)CCC/C2=N\Nc1nc(C(=O)NN)cs1	-92
Cc1ccsc1/C=N/N=C/c1sccc1C	-181
COc1ccc(Nc2nc(-c3cccs3)cs2)cc1	-205
C=CC(C)N1C(=O)S/C(=C\c2ccc(N3CCOCC3)cc2C)C1=O (configuration not stated)	-120
Cc1ccc(N2CN=C3SCC(=O)N3C2)cc1C	-121
CCNc1nnc(CSc2nc3ccccc3s2)s1	-71
COc1ccc(-c2nc(SCc3ccccc3)n(C(=O)c3ccco3)n2)cc1	-80.5
COc1ccc(-n2cc(-c3ccc(Br)cc3)[nH]c2=S)cc1	-138
O=C(/C=C/c1ccc(N2CCC(c3ccccc3)=N2)cc1)c1ccccc1	-67
O=C(CCc1ccc(S(=O)(=O)N2CCOCC2)cc1)OCc1nc2ccccc2s1	-85
CSc1ccccc1NC(=O)COc1ccc(Cl)cc1	-62
O=C(NCc1ccco1)c1ccc(-c2cccc(Cl)c2)o1	-74
COC(=O)c1c(NC(=O)c2cccnc2)sc(C(=O)N(C)C)c1C	-84
O=C(Nc1ccc2c(c1)OCCO2)N1CCOCC1	-79.7
NS(=O)(=O)c1cccc(NC(=S)NC(=O)C23CC4CC(CC(C4)C2)C3)c1	-62
SMILES	aSyn 5UTR act
O=C(Nc1cc(C(F)(F)F)ccc1Cl)C(Sc1nnc(-c2cccs2)o1)c1ccccc1 (configuration not stated)	-109
Cc1c(C(=O)NCc2ccoc2)oc2ccc3c(c12)C(=O)CC(C)(C)O3	-464.0
Cc1cc(SCC(=O)c2cccc([N+](=O)[O-])c2)nc(=O)[nH]1	-91
O=C(NCC1CCCO1)C(=O)N/N=C/c1ccc(OCc2ccccc2Cl)cc1 (configuration not stated)	-106
CSc1n[nH]c(-c2ccc(C(F)(F)F)cc2)n1	-68
N#C/C(=C/c1ccc(N2CCCCC2)o1)C(=O)Nc1ccc(Cl)cc1	-152
COc1ccc(C(=O)/C(=C\c2ccco2)N2C=CC=CC2=C(C#N)C#N)cc1	-
Cc1ccc(Cn2nc(-c3ccccc3)nc2-c2ccccc2)cc1	-154.4
Cc1c(C(=O)Oc2ccc(-c3cnc4ccccc4n3)cc2)cccc1[N+](=O)[O-]	-108
O=[N+]([O-])c1ccc(O)c(C=Nc2ccc3c(c2)OCCO3)c1	-62
Clc1ccc(N2CCN(/N=C/c3cccnc3)CC2)cc1	-66.9
CN(C)c1ccc(/C=N/NC(=O)c2ccccc2Cl)cc1	-125
COc1ccc2nc(NC(=O)C34CC5CC(CC(NC(C)=O)(C5)C3)C4)sc2c1	-94.4
C/C(=N\Nc1ccc(C(=O)O)cc1)c1ccc(S(=O)(=O)NCc2ccco2)cc1	-75
